Article PMC7862700, “An all-to-all approach to the identification of sequence-specific readers for epigenetic DNA modifications on cytosine”

Legend:
Assay in all cases: DAPPL (digital affinity profiling via proximity ligation, sequencing); 10 mM Tris-HCl pH 7.5, 50 mM NaCl, 1 mM DTT, 4% glycerol, room temperature, 30 min; GST-TFs on glutathione beads, 16-mer random dsDNA library, 0.1% formaldehyde crosslink after washing; high values mean tight binding
Conditions in all cases: protein: recombinant; tags: N-terminal GST; dsDNA, one strand shown
FLI1 = biological target: T1, FLI1 (Homo sapiens, UniProt Q01543 1-452)
T1 sequence: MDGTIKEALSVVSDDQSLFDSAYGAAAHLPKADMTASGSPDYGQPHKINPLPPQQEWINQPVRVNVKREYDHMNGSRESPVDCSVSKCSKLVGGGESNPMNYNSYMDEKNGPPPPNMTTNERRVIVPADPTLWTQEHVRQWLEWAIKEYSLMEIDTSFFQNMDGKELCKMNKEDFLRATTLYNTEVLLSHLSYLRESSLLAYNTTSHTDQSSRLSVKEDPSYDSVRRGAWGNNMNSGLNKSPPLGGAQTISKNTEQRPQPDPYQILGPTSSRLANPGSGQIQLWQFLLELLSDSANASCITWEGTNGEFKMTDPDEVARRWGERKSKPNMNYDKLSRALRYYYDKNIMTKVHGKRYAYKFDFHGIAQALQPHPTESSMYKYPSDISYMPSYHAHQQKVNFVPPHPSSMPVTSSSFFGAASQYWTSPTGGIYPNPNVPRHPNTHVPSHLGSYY
How it was run: (§1)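 Pools were built from human transcription factors expressed in yeast as GST fusions, captured on glutathione beads and DNA-barcoded, along with a tag-only sample. Incubation with 200 nmole of a 16-mer random double-stranded DNA library lasted 30 min at room temperature in Tris/NaCl/DTT/glycerol buffer, and was followed by washing, 0.1% formaldehyde crosslinking, proximity ligation, PCR amplification and Illumina NextSeq500 sequencing. Binding signal is the quotient of each hexamer's read frequency for a factor and its frequency for the tag-only sample.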

ELK1 = biological target: T2, ELK1 (Homo sapiens, UniProt P19419 1-428)
T2 sequence: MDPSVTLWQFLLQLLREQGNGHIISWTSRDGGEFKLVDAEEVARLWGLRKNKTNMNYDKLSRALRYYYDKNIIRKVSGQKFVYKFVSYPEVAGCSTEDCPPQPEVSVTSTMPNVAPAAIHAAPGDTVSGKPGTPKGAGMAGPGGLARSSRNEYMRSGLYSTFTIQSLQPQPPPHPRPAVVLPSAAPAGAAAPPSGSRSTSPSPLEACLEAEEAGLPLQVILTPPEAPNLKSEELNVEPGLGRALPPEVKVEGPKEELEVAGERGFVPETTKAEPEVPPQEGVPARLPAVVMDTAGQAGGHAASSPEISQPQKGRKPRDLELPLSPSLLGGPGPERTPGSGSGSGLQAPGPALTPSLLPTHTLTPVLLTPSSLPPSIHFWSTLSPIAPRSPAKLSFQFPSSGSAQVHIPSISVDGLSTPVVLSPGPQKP
How it was run: as §1

GABPA = biological target: T3, GABPA (Homo sapiens, UniProt Q06546 1-454)
T3 sequence: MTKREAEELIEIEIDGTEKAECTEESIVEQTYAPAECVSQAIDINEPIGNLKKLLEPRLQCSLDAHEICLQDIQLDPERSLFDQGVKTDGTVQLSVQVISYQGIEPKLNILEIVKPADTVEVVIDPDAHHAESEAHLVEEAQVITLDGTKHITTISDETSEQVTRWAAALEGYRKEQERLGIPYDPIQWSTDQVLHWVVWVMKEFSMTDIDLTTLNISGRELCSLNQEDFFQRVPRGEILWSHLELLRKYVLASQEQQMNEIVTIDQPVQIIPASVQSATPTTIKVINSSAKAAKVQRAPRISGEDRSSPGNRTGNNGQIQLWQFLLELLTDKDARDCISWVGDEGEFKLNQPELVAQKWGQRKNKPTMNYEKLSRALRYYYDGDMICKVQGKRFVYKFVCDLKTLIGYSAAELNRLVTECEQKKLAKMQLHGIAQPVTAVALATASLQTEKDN
How it was run: as §1

ERG = biological target: T4, ERG (Homo sapiens, UniProt P11308 1-479)
T4 sequence: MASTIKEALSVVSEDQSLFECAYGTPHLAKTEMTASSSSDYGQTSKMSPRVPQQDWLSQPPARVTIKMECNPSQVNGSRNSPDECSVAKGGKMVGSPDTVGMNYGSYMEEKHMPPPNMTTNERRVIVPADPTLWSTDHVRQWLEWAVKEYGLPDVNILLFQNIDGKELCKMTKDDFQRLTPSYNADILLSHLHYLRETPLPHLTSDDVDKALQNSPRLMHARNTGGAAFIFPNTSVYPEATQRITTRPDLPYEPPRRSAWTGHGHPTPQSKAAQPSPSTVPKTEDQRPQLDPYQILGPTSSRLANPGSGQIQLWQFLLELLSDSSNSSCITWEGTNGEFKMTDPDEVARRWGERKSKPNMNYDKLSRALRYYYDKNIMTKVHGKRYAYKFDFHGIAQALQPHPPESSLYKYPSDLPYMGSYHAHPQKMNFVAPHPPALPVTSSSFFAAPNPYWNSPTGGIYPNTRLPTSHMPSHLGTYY
How it was run: as §1

ELF1 = ELF1 (Homo sapiens, UniProt P32519 1-619)
ELF1, sequence (P32519 whole entry): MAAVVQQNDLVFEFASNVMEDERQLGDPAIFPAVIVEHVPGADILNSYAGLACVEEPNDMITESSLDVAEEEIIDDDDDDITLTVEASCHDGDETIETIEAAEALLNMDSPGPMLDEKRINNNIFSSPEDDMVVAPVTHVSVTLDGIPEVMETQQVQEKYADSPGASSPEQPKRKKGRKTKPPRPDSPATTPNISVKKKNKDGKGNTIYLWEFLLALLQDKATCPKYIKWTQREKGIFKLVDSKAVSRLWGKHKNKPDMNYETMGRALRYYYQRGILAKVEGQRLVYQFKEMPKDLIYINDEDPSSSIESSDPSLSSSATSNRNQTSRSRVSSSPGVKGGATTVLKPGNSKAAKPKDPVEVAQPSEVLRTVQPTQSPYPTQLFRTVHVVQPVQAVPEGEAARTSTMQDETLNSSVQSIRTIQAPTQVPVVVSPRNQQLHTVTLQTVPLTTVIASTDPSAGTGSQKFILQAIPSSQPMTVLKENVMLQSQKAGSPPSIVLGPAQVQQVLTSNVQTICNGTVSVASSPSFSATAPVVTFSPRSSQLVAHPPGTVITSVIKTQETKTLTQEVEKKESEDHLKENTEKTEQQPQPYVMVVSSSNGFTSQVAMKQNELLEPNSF
How it was run: as §1

EHF = biological target: T5, EHF (Homo sapiens, UniProt Q9NZC4 1-300)
T5 sequence: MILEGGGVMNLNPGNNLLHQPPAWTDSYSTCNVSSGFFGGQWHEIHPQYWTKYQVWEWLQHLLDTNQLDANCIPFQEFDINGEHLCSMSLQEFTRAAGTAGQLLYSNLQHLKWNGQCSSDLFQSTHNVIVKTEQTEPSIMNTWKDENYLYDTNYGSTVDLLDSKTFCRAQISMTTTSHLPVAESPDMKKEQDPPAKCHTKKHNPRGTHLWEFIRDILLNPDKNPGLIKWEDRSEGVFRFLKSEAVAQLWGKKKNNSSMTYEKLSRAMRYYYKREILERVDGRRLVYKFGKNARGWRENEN
How it was run: as §1

SPI1 [1] = biological target: SPI1 (Homo sapiens, UniProt P17947 1-270)
How it was run: as §1

SPIB = SPIB (Homo sapiens, UniProt Q01892 1-262)
SPIB, sequence (Q01892 whole entry): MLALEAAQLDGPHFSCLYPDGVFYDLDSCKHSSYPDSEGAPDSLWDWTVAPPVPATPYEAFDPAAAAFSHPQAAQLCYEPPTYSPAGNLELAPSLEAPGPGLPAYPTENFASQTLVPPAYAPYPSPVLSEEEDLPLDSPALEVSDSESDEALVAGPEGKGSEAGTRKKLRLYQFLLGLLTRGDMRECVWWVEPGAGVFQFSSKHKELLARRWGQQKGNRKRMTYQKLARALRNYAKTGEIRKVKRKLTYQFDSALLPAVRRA
How it was run: as §1

SPI1 [2] = biological target: SPI1 (Homo sapiens, UniProt P17947 1-270); remark: listed apart in the source
How it was run: as §1

ELK3 = biological target: T6, ELK3 (Homo sapiens, UniProt P41970 1-407)
T6 sequence: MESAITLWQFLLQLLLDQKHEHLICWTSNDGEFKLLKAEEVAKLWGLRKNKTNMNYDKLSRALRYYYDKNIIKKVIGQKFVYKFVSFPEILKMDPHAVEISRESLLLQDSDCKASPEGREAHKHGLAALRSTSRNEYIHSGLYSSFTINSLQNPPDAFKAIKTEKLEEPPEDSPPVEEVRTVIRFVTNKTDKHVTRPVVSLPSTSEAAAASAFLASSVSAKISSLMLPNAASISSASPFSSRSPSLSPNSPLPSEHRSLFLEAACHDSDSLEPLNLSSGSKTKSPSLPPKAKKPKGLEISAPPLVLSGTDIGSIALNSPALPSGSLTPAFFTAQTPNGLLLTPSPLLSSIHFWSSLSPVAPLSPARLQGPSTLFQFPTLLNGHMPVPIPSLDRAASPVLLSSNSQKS
How it was run: as §1

Sequence | binding signal (FLI1) | binding signal (ELK1) | binding signal (GABPA) | binding signal (ERG) | binding signal (ELF1) | binding signal (EHF) | binding signal (SPI1 [1]) | binding signal (SPIB) | binding signal (SPI1 [2]) | binding signal (ELK3)
ATTAAG | 1.04 fold enrichment (6-mer frequency, TF over GST control) | 1.07 fold enrichment (6-mer frequency, TF over GST control) | 1.09 fold enrichment (6-mer frequency, TF over GST control) | 1.01 fold enrichment (6-mer frequency, TF over GST control) | 1.08 fold enrichment (6-mer frequency, TF over GST control) | 1.04 fold enrichment (6-mer frequency, TF over GST control) | 1.03 fold enrichment (6-mer frequency, TF over GST control) | 1.06 fold enrichment (6-mer frequency, TF over GST control) | – | –
TATCGC | 1.13 fold enrichment (6-mer frequency, TF over GST control) | 1.16 fold enrichment (6-mer frequency, TF over GST control) | 1.23 fold enrichment (6-mer frequency, TF over GST control) | 1.15 fold enrichment (6-mer frequency, TF over GST control) | 1.16 fold enrichment (6-mer frequency, TF over GST control) | 1.28 fold enrichment (6-mer frequency, TF over GST control) | 1.08 fold enrichment (6-mer frequency, TF over GST control) | 1.16 fold enrichment (6-mer frequency, TF over GST control) | – | –
CACTTC | 3.41 fold enrichment (6-mer frequency, TF over GST control) | 3.77 fold enrichment (6-mer frequency, TF over GST control) | 3.25 fold enrichment (6-mer frequency, TF over GST control) | 4.19 fold enrichment (6-mer frequency, TF over GST control) | 3.41 fold enrichment (6-mer frequency, TF over GST control) | 3.63 fold enrichment (6-mer frequency, TF over GST control) | – | 3.54 fold enrichment (6-mer frequency, TF over GST control) | 5.56 fold enrichment (6-mer frequency, TF over GST control) | 3.97 fold enrichment (6-mer frequency, TF over GST control)
GCTCGT | 1.19 fold enrichment (6-mer frequency, TF over GST control) | 1.16 fold enrichment (6-mer frequency, TF over GST control) | 1.26 fold enrichment (6-mer frequency, TF over GST control) | 1.12 fold enrichment (6-mer frequency, TF over GST control) | 1.15 fold enrichment (6-mer frequency, TF over GST control) | 1.14 fold enrichment (6-mer frequency, TF over GST control) | 1.12 fold enrichment (6-mer frequency, TF over GST control) | 1.16 fold enrichment (6-mer frequency, TF over GST control) | – | –
CCGGAA | 5.18 fold enrichment (6-mer frequency, TF over GST control) | 6.13 fold enrichment (6-mer frequency, TF over GST control) | 4.9 fold enrichment (6-mer frequency, TF over GST control) | 6.79 fold enrichment (6-mer frequency, TF over GST control) | 5.12 fold enrichment (6-mer frequency, TF over GST control) | 5.9 fold enrichment (6-mer frequency, TF over GST control) | – | 5.79 fold enrichment (6-mer frequency, TF over GST control) | 5.33 fold enrichment (6-mer frequency, TF over GST control) | 6.42 fold enrichment (6-mer frequency, TF over GST control)
TCTATG | 1.12 fold enrichment (6-mer frequency, TF over GST control) | 1.2 fold enrichment (6-mer frequency, TF over GST control) | 1.21 fold enrichment (6-mer frequency, TF over GST control) | 1.03 fold enrichment (6-mer frequency, TF over GST control) | 1.12 fold enrichment (6-mer frequency, TF over GST control) | 1.13 fold enrichment (6-mer frequency, TF over GST control) | 1.09 fold enrichment (6-mer frequency, TF over GST control) | 1.12 fold enrichment (6-mer frequency, TF over GST control) | – | –
CAACAC | 1.13 fold enrichment (6-mer frequency, TF over GST control) | 1.23 fold enrichment (6-mer frequency, TF over GST control) | 1.19 fold enrichment (6-mer frequency, TF over GST control) | 1.1 fold enrichment (6-mer frequency, TF over GST control) | 1.13 fold enrichment (6-mer frequency, TF over GST control) | 1.09 fold enrichment (6-mer frequency, TF over GST control) | 1.06 fold enrichment (6-mer frequency, TF over GST control) | 1.06 fold enrichment (6-mer frequency, TF over GST control) | – | –
CTACGT | 1.29 fold enrichment (6-mer frequency, TF over GST control) | 1.23 fold enrichment (6-mer frequency, TF over GST control) | 1.18 fold enrichment (6-mer frequency, TF over GST control) | 1.19 fold enrichment (6-mer frequency, TF over GST control) | 1.13 fold enrichment (6-mer frequency, TF over GST control) | 1.25 fold enrichment (6-mer frequency, TF over GST control) | 1.08 fold enrichment (6-mer frequency, TF over GST control) | 1.27 fold enrichment (6-mer frequency, TF over GST control) | – | 1.31 fold enrichment (6-mer frequency, TF over GST control)
